Measured values: PubChem BioAssay (EPA / NIEHS)
The source holds several records for some structures; these can differ, active in one and inactive in another. Active and inactive are the calls of the source. Rule for the calls: active = hit-call score of the fitted dose curve at least 0.9, where 1 is the maximum; inactive = score below 0.9.

Experiments:
[1] = read-out: Vascular cell adhesion molecule 1 (VCAM1), VCAM1 (gene 7412); assay: BSK_hDFCGF_VCAM1: BioMAP Diversity Plus: hDFCGF Assay for Vascular cell adhesion molecule 1 (VCAM1) Biomarker Activity (AID 2283065); conditions: primary human foreskin fibroblasts; actives raise or lower the signal;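 for AC50: VCAM-1 protein level quantified by ELISA after 24 h chemical exposure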
Summary of the method: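 Measured after 24 h chemical treatment of primary human skin fibroblasts, VCAM-1 was detected by ELISA and concentration-response analysed in both directions versus DMSO vehicle.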

[2] = read-out: Plasminogen activator inhibitor-1 (PAI1), SERPINE1 (gene 5054); assay: BSK_hDFCGF_PAI1: BioMAP Diversity Plus: hDFCGF Assay for Plasminogen activator inhibitor-1 (PAI1) Biomarker Activity (AID 2283066); conditions: primary human foreskin fibroblasts; actives raise or lower the signal
Summary of the method: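 ELISA readout of PAI-1 from primary human skin fibroblast cultures, 24 h after compound addition. Gain or loss of signal was fitted bidirectionally against DMSO baseline.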

[3] = read-out: Intercellular Adhesion Molecule 1 (ICAM1), ICAM1 (gene 3383); assay: BSK_KF3CT_ICAM1: BioMAP Diversity Plus: KF3CT Assay for Intercellular Adhesion Molecule 1 (ICAM1) Biomarker Activity (AID 2283067); conditions: primary human keratinocytes with fibroblasts; actives raise or lower the signal
Summary of the method: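 Bidirectional curve fitting against a DMSO baseline was applied to ICAM-1 ELISA signal from primary human skin co-cultures harvested 24 h after treatment, with SRB staining of parallel wells for overt cytotoxicity.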

[4] = read-out: Interferon-gamma inducible Protein 10 (IP10), CXCL10 (gene 3627); assay: BSK_KF3CT_IP10: BioMAP Diversity Plus: KF3CT Assay for Interferon-gamma inducible Protein 10 (IP10) Biomarker Activity (AID 2283068); conditions: primary human keratinocytes with fibroblasts; actives raise or lower the signal
Summary of the method: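 Signal is secreted/surface IP-10 by ELISA in a human primary skin co-culture of keratinocytes and foreskin fibroblasts, taken 24 h post-dosing; DMSO served as negative control.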

[5] = BSK_KF3CT_SRB: Viability Assessment in the BioMAP Diversity Plus: KF3CT Assay (AID 2283069); conditions: primary human keratinocytes with fibroblasts;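 note: total protein by sulforhodamine B staining as a cytotoxicity measure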
Summary of the method: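 Cytotoxicity was gauged by SRB staining (0.1% SRB, 10% TCA fixation, 560 nm) of parallel cultures at 24 h. The cells were primary human skin keratinocytes co-cultured with fibroblasts, and activity was fitted in both directions against DMSO.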

[6] = read-out: Interleukin-1 alpha (IL1a), IL1A (gene 3552); assay: BSK_KF3CT_IL1a: BioMAP Diversity Plus: KF3CT Assay for Interleukin-1 alpha (IL1a) Biomarker Activity (AID 2283070); conditions: primary human keratinocytes with fibroblasts; actives raise or lower the signal
Summary of the method: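 IL-1a was detected by ELISA 24 h after chemical treatment of a co-culture of human skin keratinocytes and foreskin fibroblasts. Gain or loss of signal was fitted against the DMSO baseline.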

[7] = read-out: TIMP metallopeptidase inhibitor 2 (TIMP2), TIMP2 (gene 7077); assay: BSK_KF3CT_TIMP2: BioMAP Diversity Plus: KF3CT Assay for TIMP metallopeptidase inhibitor 2 (TIMP2) Biomarker Activity (AID 2283071); conditions: primary human keratinocytes with fibroblasts; actives raise or lower the signal
Summary of the method: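 ELISA readout of TIMP-2 in keratinocyte plus foreskin fibroblast co-cultures (human skin primary cells), 24 h post-dose. Gain or loss of signal fitted relative to DMSO.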

[8] = read-out: C-C motif chemokine 2 (Homo sapiens) (UniProt P13500); assay: BSK_KF3CT_MCP1: BioMAP Diversity Plus: KF3CT Assay for Monocyte Chemoattractant Protein 1 (MCP1/CCL2) Biomarker Activity (AID 2283073); conditions: primary human keratinocytes with fibroblasts; actives raise or lower the signal
Summary of the method: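 Biomarker MCP-1 is measured by ELISA in primary human keratinocytes co-cultured with foreskin fibroblasts, 24 h after chemical treatment; DMSO serves as the negative control and activity baseline.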

[9] = read-out: urokinase plasminogen activator (uPA), PLAU (gene 5328); assay: BSK_KF3CT_uPA: BioMAP Diversity Plus: KF3CT Assay for urokinase plasminogen activator (uPA) Biomarker Activity (AID 2283075); conditions: primary human keratinocytes with fibroblasts; actives raise or lower the signal
Summary of the method: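 ELISA read-out of uPA 24 h after dosing human skin keratinocytes co-cultured with foreskin fibroblasts. Signal change fitted both ways relative to DMSO; sulforhodamine B on parallel cultures marks overt cytotoxicity.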

[10] = read-out: CD40, CD40 (gene 958); assay: BSK_LPS_CD40: BioMAP Diversity Plus: LPS Assay for CD40 Biomarker Activity (AID 2283076); conditions: primary human HUVEC with PBMC; actives raise or lower the signal
Summary of the method: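 Using a multiplexed primary human co-culture (umbilical vein endothelium plus PBMC), CD40 was read by ELISA 24 h after dosing, with cytotoxicity tracked by sulforhodamine B staining of parallel cultures and activity fitted bidirectionally versus DMSO.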

[11] = read-out: Interleukin-8 (IL8), CXCL8 (gene 3576); assay: BSK_LPS_IL8: BioMAP Diversity Plus: LPS Assay for Interleukin-8 (IL8) Biomarker Activity (AID 2283078); conditions: primary human HUVEC with PBMC; actives raise or lower the signal
Summary of the method: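 In this LPS system, chemical-treated human umbilical vein endothelium/PBMC co-cultures were harvested at 24 h for IL-8 ELISA.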

[12] = BSK_LPS_SRB: Viability Assessment in the BioMAP Diversity Plus: LPS Assay (AID 2283079); conditions: primary human HUVEC with PBMC;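 note: total protein by sulforhodamine B absorbance as a cytotoxicity measure; measured one day after compound addition; fitted in both directions against DMSO so loss or gain of signal counts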
Summary of the method: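 Cytotoxicity endpoint in human endothelial–PBMC co-culture: 24 h exposure, then SRB (0.1%) staining, 560 nm read.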

[13] = read-out: Interleukin-1 alpha (IL1a), IL1A (gene 3552); assay: BSK_LPS_IL1a: BioMAP Diversity Plus: LPS Assay for Interleukin-1 alpha (IL1a) Biomarker Activity (AID 2283080); conditions: primary human HUVEC with PBMC; actives raise or lower the signal
Summary of the method: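 Primary human HUVEC and PBMC co-culture stimulated with LPS is dosed and harvested at 24 h. Both increases and decreases in ELISA-measured IL-1a are scored relative to DMSO.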

[14] = read-out: Monocyte Chemoattractant Protein-1 (MCP1), CCL2 (gene 6347); assay: BSK_LPS_MCP1: BioMAP Diversity Plus: LPS Assay for Monocyte Chemoattractant Protein-1 (MCP1) Biomarker Activity (AID 2283081); conditions: primary human HUVEC with PBMC; actives raise or lower the signal
Summary of the method: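 Values derive from bidirectional fitting against DMSO of ELISA-measured MCP-1 in a human primary endothelial and mononuclear cell co-culture, 24 h after chemical addition under LPS activation.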

[15] = BSK_LPS_PGE2: BioMAP Diversity Plus: LPS Assay for Prostaglandin E2 (PGE2) Biomarker Activity (AID 2283082); conditions: primary human HUVEC with PBMC; actives raise or lower the signal;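 for AC50: secreted prostaglandin E2 measured by ELISA in LPS-stimulated co-culture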
Summary of the method: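 ELISA read-out of PGE2 from human umbilical vein endothelial cells co-cultured with peripheral blood mononuclear cells under LPS, 24 h post-dose. Gain or loss of signal scored relative to DMSO baseline.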

[16] = read-out: Macrophage colony-stimulating factor (MCSF), CSF1 (gene 1435); assay: BSK_LPS_MCSF: BioMAP Diversity Plus: LPS Assay for Macrophage colony-stimulating factor (MCSF) Biomarker Activity (AID 2283083); conditions: primary human HUVEC with PBMC; actives raise or lower the signal
Summary of the method: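 Bidirectional fit versus DMSO of ELISA-measured M-CSF in co-cultured human umbilical vein endothelial cells and PBMC, sampled 24 h after dosing.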

[17] = read-out: Tissue Factor, F3 (gene 2152); assay: BSK_LPS_TissueFactor: BioMAP Diversity Plus: LPS Assay for Tissue Factor Biomarker Activity (AID 2283084); conditions: primary human HUVEC with PBMC; actives raise or lower the signal
Summary of the method: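 Read-out: CD142 ELISA, 24 h. System: LPS-driven human endothelial/PBMC co-culture. Analysis: up- or down-signal fitted against DMSO.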

[18] = read-out: Transforming growth factor beta 1 (TGFb1), TGFB1 (gene 7040); assay: BSK_KF3CT_TGFb1: BioMAP Diversity Plus: KF3CT Assay for Transforming growth factor beta 1 (TGFb1) Biomarker Activity (AID 2283072); conditions: primary human keratinocytes with fibroblasts; actives raise or lower the signal
Summary of the method: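 Read-out: ELISA for TGF-b1 in keratinocyte/foreskin fibroblast human skin co-culture, 24 h after dosing; bidirectional curve fit vs DMSO baseline; gain or loss of signal scored.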

[19] = read-out: Matrix Metallopeptidase 9 (MMP9), MMP9 (gene 4318); assay: BSK_KF3CT_MMP9: BioMAP Diversity Plus: KF3CT Assay for Matrix Metallopeptidase 9 (MMP9) Biomarker Activity (AID 2283074); conditions: primary human keratinocytes with fibroblasts; actives raise or lower the signal
Summary of the method: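 MMP-9 quantified by ELISA after 24 h chemical treatment of primary human skin keratinocyte/fibroblast co-cultures; gain or loss fitted against DMSO, with parallel SRB staining (0.1% SRB, 560 nm) for overt cytotoxicity.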

[20] = read-out: E-selectin (Homo sapiens) (UniProt P16581); assay: BSK_LPS_Eselectin: BioMAP Diversity Plus: LPS Assay for Eselectin Biomarker Activity (AID 2283077); conditions: primary human HUVEC with PBMC; actives raise or lower the signal
Summary of the method: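 Dose chemical onto LPS-driven HUVEC/PBMC co-culture; after 24 h, run ELISA for E-selectin; fit up- and down-going responses relative to DMSO control.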

Measured: AC50

Chain of E-selectin (Homo sapiens) (P16581 whole entry, looked up): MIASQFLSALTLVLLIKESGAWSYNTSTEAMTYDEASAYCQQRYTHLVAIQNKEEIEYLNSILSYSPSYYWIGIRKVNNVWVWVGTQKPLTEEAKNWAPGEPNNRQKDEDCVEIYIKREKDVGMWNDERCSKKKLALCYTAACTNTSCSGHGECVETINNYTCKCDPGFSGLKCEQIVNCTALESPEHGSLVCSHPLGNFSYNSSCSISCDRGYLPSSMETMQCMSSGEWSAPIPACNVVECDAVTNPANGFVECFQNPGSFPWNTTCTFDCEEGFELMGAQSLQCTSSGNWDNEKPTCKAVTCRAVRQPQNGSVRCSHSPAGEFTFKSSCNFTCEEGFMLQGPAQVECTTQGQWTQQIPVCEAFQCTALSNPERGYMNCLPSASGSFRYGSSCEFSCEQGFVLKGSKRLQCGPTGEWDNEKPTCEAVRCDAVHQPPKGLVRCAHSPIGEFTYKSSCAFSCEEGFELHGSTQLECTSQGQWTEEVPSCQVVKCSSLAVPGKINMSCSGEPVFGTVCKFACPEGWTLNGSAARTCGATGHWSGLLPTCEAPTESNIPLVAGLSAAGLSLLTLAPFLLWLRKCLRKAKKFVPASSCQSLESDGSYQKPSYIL

O=C(O)CCC(F)(C(F)(F)F)C(F)(F)F
inactive: [1] | [2] | [3] | [4] | [5] | [6] | [7] | [8] | [9] | [10] | [11] | [12] | [13] | [14] | [15] | [16] | [17]
active: [1] 7.04 µM

CCCCCCCCC(=O)NCc1ccc(O)c(OC)c1
active: [2] 0.155 µM | [13] 0.1 µM | [15] 12.8 µM
not listed: [11]
inactive: all other assays above

COC(=O)c1sccc1S(=O)(=O)NC(=O)Nc1nc(C)nc(OC)n1
not listed: [11] | [20]
inactive: all other assays above

CCNc1nc(NC(C)(C)C)nc(SC)n1
active: [6] 20 µM | [7] 20 µM
not listed: [15] | [19]
inactive: all other assays above

COP(=S)(OC)Oc1ccc(S(=O)(=O)N(C)C)cc1
active: [13] 0.0677 µM
inactive: all other assays above

NC(=S)Nc1ccccc1
not listed: [15] | [19]
inactive: all other assays above
